Screens as filed in PubChem.
ROC1-CUL1 inh: blocks human RBX1-Cullin-1 di-ubiquitin formation; P62877+Q13616; in vitro K48 di-Ub FRET, acceptor:donor ratio, 45 min; inhibition, % at 10 µM; 0.6% of 140,000 active; AID 1347404; in the data active = inhibition above about 25%
Numbers without * were called inactive. This is one part of a sample in which hits are shown more often than they occur.

SMILES	ROC1-CUL1 inh
Cc1cc(C(=O)O)ccc1-c1ccc(/C=C2\SC(=O)N(CC(=O)N3CCCC3)C2=O)o1	10
CCOc1cc(C2c3c(n[nH]c3CC)OC(=N)C2C#N)ccc1OC(F)F (stereo not given)	-9
CN1CCN(C(=O)c2c(NC(=O)c3ccccc3)sc3c2CCCC3)CC1	-2
CC(C)(C)c1ccc(N)c([N+](=O)[O-])c1	1
O=C(O)c1ccc(N2N=C(c3ccccc3)/C(=C/c3ccccc3)C2=O)cc1	7
O=C(OC1=CC(=O)c2ccccc2C1=O)c1ccccc1	-17
CN=C1CC=C(Br)C=C(C(=O)/C=C/c2ccc(C#N)cc2)C1=O	4
CC1=NN(c2ccc(Cl)c(Cl)c2)C(=O)/C1=C/c1ccc(C)cc1	-8
COc1ccc(C(=O)c2coc3c2C(=O)C(=O)C(Br)=C3)cc1	102*
COC(=O)C1C(C(=O)OC)C2(c3ccccc3)C(C(=O)OC)C(C(=O)OC)C1(c1ccccc1)N2C(C)=O (stereo not given)	-6
COc1ccc2c(c1)C(O)(C(F)(F)F)C(=O)O2 (stereo not given)	-3
COc1ccc(/C=C(/C#N)c2nc(-c3ccc(Cl)cc3Cl)cs2)c(OC)c1	8
COc1cccc(C(=O)OC2CCN(C)CC2)c1OC	7
COc1cc(/C=C2\SC(=Nc3ccccc3Cl)NC2=O)ccc1OCC(=O)O	5
CN(C)/C=C1\C(=O)N(c2c(Cl)cccc2Cl)c2cc(C=C(C#N)C#N)ccc21	34*
CCOc1cccc(CNc2ccc(O)cc2)c1OCc1ccccc1	97*
CCn1c(O)c(N=NC(=O)c2cc(-c3ccccc3)n[nH]2)c2ccccc21	0
CCN=C1CC=CC=C(C(=O)/C=C/c2ccc(Cl)c(Cl)c2)C1=O	62*
Nc1c(C(=O)Nc2ccc(N3CCOCC3)cc2)sc2ncccc12	-5
CCC(=O)N1c2ccccc2N(S(=O)(=O)c2ccc(C)cc2)C1c1ccc(N(C)C)cc1 (stereo not given)	5
Cc1ccc(NC(=O)CN2C(=O)c3ccccc3C2=O)cc1Cl	-11
O=[N+]([O-])c1ccc(C2C3CC=CC3c3c4c(cc5ccccc35)C3C=CCC3CN42)cc1 (stereo not given)	-6
Cc1ccc(C)n1-c1ccc(CC(=O)O)cc1	67*
O=C(O)c1ccc(-c2ccc(CC3=NC(=O)N(Cc4ccccc4F)C3=O)o2)cc1Cl	3
COc1cc(/C=N/NC(=O)c2ccccc2[N+](=O)[O-])c([N+](=O)[O-])cc1OC	-4
SMILES	ROC1-CUL1 inh
Cc1ccc(NC(=O)c2ccc(Cl)cc2Cl)c(S(=O)(=O)O)c1	96*
O=C1/C(=C/c2ccco2)SC(=S)N1c1ccccc1Br	-4
O=C(/C=C/c1ccc(Cl)c(Cl)c1)NCCC1=CCCCC1	7
CC(CCc1nc2ccccc2o1)C1CCC2C3CC[C@@H]4CC(OCCC(=O)O)CC[C@]4(C)C3CC[C@]12C (stereo not given in full)	40*
CC[n+]1cc(Cl)nc(-c2ccccc2)c1-c1ccccc1	39*
Cc1cc(C(F)(F)F)nc(SCc2ccc(C(=O)N/N=C/c3c(Br)cnn3C)o2)n1	-4
CC#CCN1C(=O)NC(CCCc2ccccc2)(C2CCN(Cc3ccccc3O)CC2)C1=O (stereo not given)	7
COc1cccc(-c2ccc3c(N)c(C(=O)Nc4ccc(Br)cc4)sc3n2)c1	-2
COC(=O)Nc1ccc2n(C)c(-c3ccccc3)c[n+]2c1	-4
O=C1CC=Cc2ccc(O)c(O)c2C1=O	53*
O=C1NN(c2cccc(Cl)c2)C(=O)/C1=C\c1ccc(-c2ccc(Br)cc2C(=O)O)o1	80*
C#CCN1C(=O)C(O)(CC(=O)c2ccc(C)cc2)c2ccccc21 (stereo not given)	0
CCNC(=O)NCc1cccnc1Oc1ccccc1OC	7
Cc1cccc(CN2CCC(C(=O)N(C)C)CC2)c1	8
Cc1cccc(NC(=O)c2ccc(NC(=O)c3ccco3)cc2)c1C	-5
O=C1NC(=S)N(c2cccc(Cl)c2Cl)C(=O)/C1=C/c1cn(Cc2ccc3ccccc3c2)c2ccccc12	-15
O=C(O)c1cc(Nc2c([N+](=O)[O-])cc3c4c(cccc24)C(=O)OC3=O)ccc1O	27*
Cc1nnc(N2C(=O)C(=O)C(C(=O)c3cc4ccccc4o3)C2c2cccc(Oc3ccccc3)c2)s1 (stereo not given)	35*
O=C(Nc1ccc(Oc2ccccc2)cc1)c1ccncc1	4
CCCCCCCC1=NN2C(=N)/C(=C/c3ccc(-c4ccc(F)cc4)o3)C(=O)N=C2S1	8
COCC(C)NC(=O)c1ccc(CN2CCCCC2)cc1 (stereo not given)	-3
CN1CCN(Cc2c(NC(=O)c3ccccc3F)sc3c2CCC3)CC1	9
CN(C)C=Nc1cc(=O)n(C)c(=O)n1C	-7
O=C1c2ccccc2C(=O)C12OC(c1ccc(I)cc1)C1(C(=O)c3ccccc3C1=O)C2c1cccc([N+](=O)[O-])c1 (stereo not given)	7
CN(C)c1nc(SCC(N)=O)nc(N(C)C)n1	7
CSCCN1C(=O)CCC1CCNCCOc1ccc(F)cc1 (stereo not given)	-15
Cc1ccc(NC(=O)/C=C/c2ccc(Cl)cc2)c(Br)c1	-8
COc1cc(CC2=NC(=O)N(CC(=O)Nc3ccc(C)cc3)C2=O)cc(Cl)c1OCc1cccc(C(=O)O)c1	45*
